Assay outcomes from PubChem.
Most compounds without a hit are left out; they make up all but 2% or so of the library.
S1P4 antag: S1P4 receptor antagonists, primary screen, cell-based | Sphingosine 1-phosphate receptor 4 (Homo sapiens), O95977 | S1P4-expressing cells, antagonist mode, reporter read-out | inhibition, % at 4.98 µM | actives 0.26% (n = 220,000) | AID 1510, 2009; in the data active means inhibition above about 29%;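 further: 0% = wells stimulated with agonist and 100% = vehicle wells without agonist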
PGE2 EP2 inh: human EP2 receptor antagonists, primary screen, TR-FRET cAMP, C6 glioma cells. actives 0.52% (n = 260,000). Prostaglandin E2 receptor EP2 subtype (Homo sapiens), P43116. inhibition, % at 25 µM. C6 glioma cells expressing human EP2; cells stimulated with saturating PGE2;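 active means percent inhibition above 40 after rounding to a whole number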;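 further: rat C6 glioma host cells with rolipram phosphodiesterase inhibitor present; the protocol text gives 20 µM as final concentration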
EP2 mod: EP2 receptor modulators, cAMP readout, primary screen, cell-based, HTRF cAMP, PGE2 stimulation; Prostaglandin E2 receptor EP2 subtype (Homo sapiens), P43116; EP2-expressing cells, cAMP HTRF FRET, PGE2 co-stimulation; induction, % at 25 µM; actives 0.83% (n = 260,000); AID 940, 2007;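 active means compounds whose cAMP rise, as percent of the full-agonist control response, exceeds 60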;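 further: rat C6 glioma line stably carrying human EP2 under a CMV promoter; the protocol text gives 20 µM as final concentration; 100% = response of wells given 1 µM PGE2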
S1P3 antagonist: S1P3 receptor antagonists, primary screen, cell-based. Sphingosine 1-phosphate receptor 3 (Homo sapiens), Q99500. actives 0.27% (n = 170,000). CHO S1P3 NFAT-BLA reporter, FRET fluorescence, antagonist mode. inhibition, % at 4.98 µM;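 active means inhibition above the plate cutoff, the mean inhibition of test wells on that plate plus 3 SD, cut at about 28% in these data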;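 further: cells challenged with S1P at its EC80 of 0.8 µM; blue over green emission ratio from cleaved BLA substrate after 4 h stimulation; 0% = S1P-stimulated wells and 100% = unstimulated DMSO-only wells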
S1P4 agonist: S1P4 receptor agonists, primary screen, cell-based. Sphingosine 1-phosphate receptor 4 (Homo sapiens), O95977. S1P4-expressing cell line, agonist reporter assay. activation, % at 4.98 µM. actives 0.35% (n = 220,000); in the data active means activation above about 11%;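 further: 0% = DMSO vehicle and 100% = reference agonist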
S1P4 ag conf: S1P4 receptor agonists, retest, confirmation, cell-based, high throughput; shares compounds with S1P4 agonist; S1P4 agonist cell-based reporter assay; activation, % at 4.98 µM; actives 7% (n = 740); AID 1523, 2009; in the data active means activation above about 12%;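 further: 0% = vehicle and 100% = full reference agonist response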
S1P1 ag: S1P1 receptor agonists, human, counter-screen for S1P4 agonist project, cell-based | shares compounds with S1P4 agonist | S1P1 agonist cell-based assay, activation | activation, % at 4.98 µM | actives 4% (n = 740) | AID 1563, 2009; in the data active means activation above about 21%;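 further: 0% = vehicle wells and 100% = reference agonist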
Target sequence (P21453 whole entry, looked up): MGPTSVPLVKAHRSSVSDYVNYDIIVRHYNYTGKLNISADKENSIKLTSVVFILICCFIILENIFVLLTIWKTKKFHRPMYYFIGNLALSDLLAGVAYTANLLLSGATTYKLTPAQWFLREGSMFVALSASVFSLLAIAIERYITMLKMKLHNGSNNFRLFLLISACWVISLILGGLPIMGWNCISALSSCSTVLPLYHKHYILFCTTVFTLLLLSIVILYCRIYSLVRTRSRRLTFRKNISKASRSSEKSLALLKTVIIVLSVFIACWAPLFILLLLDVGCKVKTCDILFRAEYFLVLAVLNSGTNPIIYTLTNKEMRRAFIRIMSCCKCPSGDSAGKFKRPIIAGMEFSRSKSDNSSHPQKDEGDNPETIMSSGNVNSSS
An asterisk follows results filed as active; x = no result shown.

SMILES	S1P4 antag	PGE2 EP2 inh	EP2 mod	S1P3 antagonist	S1P4 agonist	S1P4 ag conf	S1P1 ag
C/C(CC(=O)Nc1ccc(F)cc1)=N\NC(=O)Cc1csc(N)n1	-4.2	9.4	-2.4	1.8	0.4	x	x
O=C(c1ccc2c(c1)OCO2)N1CCC(O)(c2ccc(F)cc2)CC1	x	x	-54.2	x	x	x	x
Cc1ccc(NC(=O)CN(C)C(=O)CCCN2C(=O)c3ccccc3C2=O)cc1	-6.3	10.8	-3.2	-9.7	38.3*	-2.0	-9.3
O=C(N/C(=C/c1ccc(Br)cc1)C(=O)N1CCCC1)c1cccs1	-2.5	0.0	9.2	-8.6	12.8*	-2.0	-1.4
CCC1CCCCN1C(=S)Nc1ccc(OC(F)F)cc1 (centres undefined)	-0.5	3.1	-21.3	-21.8	12.5*	-2.0	-3.4
CCC1CCCCN1C(=S)Nc1ccccc1 (centres undefined)	x	20.6	-3.3	x	x	x	x
COc1ccc(-c2noc(CSc3nc4sc(C)c(C)c4c(=O)n3-c3ccccc3)n2)cc1	-10.8	8.2	10.5	-2.4	21.1*	-0.2	-0.7
CCn1c(COc2cccc(C)c2C)nnc1SCC(=O)N1CCCCC1	x	3.0	30.4	x	x	x	x
O=c1cc(-c2ccc([N+](=O)[O-])cc2)c2ccc(O)cc2o1	-7.1	6.9	1.9	-0.8	11.9*	1.5	7.6
O=c1c2c3c(sc2nc2sc(CN4CCOCC4)cn12)CCCC3	-13.0	12.3	15.6	2.2	40.5*	-2.0	-4.2
C=CCn1c(=O)c(C#N)cc2c(=O)n3ccccc3nc21	-14.7	21.8	x	-12.6	11.3*	11.7*	30.5*
O=C(O)C1Cc2c([nH]c3ccccc23)C(Cc2ccccc2)N1 (centres undefined)	x	8.8	-32.2	x	x	x	x
CC(C)Sc1nc2ccc(Br)cc2[nH]1	-15.2	10.9	1.0	-8.1	13.8*	-2.2	1.6
CCCC(=O)Nc1ccc(-c2nc3cc(C)c(C)cc3o2)cc1	4.8	12.5	-34.5	18.8	13.1*	0.3	-3.9
CC1CCN(C(c2ccc(N(C)C)cc2)c2nnnn2C(C)(C)C)CC1 (centres undefined)	-6.2	9.3	4.2	1.7	-0.2	x	x
CCN(CC(=O)NC(C)C)C(=O)c1ccc(Cl)cc1	0.3	10.0	2.4	-6.2	18.2*	-2.8	-3.8
Cc1cc2nnc(SCC(=O)NCc3ccccc3)n2c2ccccc12	x	9.2	-12.3	x	x	x	x
O=C(Nc1ccccc1)C1=C[C@H](c2csc3ccccc23)C[C@H](OCc2ccc(CO)cc2)O1	-18.8	9.4	-31.3	-9.7	16.4*	-0.6	-0.1
CC(C)(C)c1ccc(N/N=C(\C#N)S(=O)(=O)C(C)(C)C)cc1	-33.7	6.2	-47.8	-2.8	28.8*	-2.5	-3.2
CCc1ccc(/C(C)=N/NC(=O)c2ccccn2)cc1	5.6	4.8	-28.5	4.7	12.0*	-3.1	-5.7
COc1ccc2cc1Oc1ccc(cc1)C[C@H]1c3c(cc4c(c3Oc3cc5c(cc3OC)CCN(C)[C@@H]5C2)OCO4)CCN1C	x	3.1	-20.0	x	x	x	x
Cc1ccc(NC(=S)N(N)CCO)cc1	2.8	4.9	6.1	-12.5	3.1	x	x
Nn1c(SCC(=O)Nc2cccc(F)c2)nnc1C1CCCCC1	-4.3	13.4	6.8	1.2	17.9*	-0.9	7.2
Cc1onc(-c2ccncc2)c1C(=O)NC(C)c1ccc2c(c1)CCC2 (centres undefined)	x	3.7	-21.0	x	x	x	x
CCN(N)C(=S)Nc1ccc(F)cc1	3.7	2.0	-5.8	-1.2	32.9*	-1.4	-7.6
SMILES	S1P4 antag	PGE2 EP2 inh	EP2 mod	S1P3 antagonist	S1P4 agonist	S1P4 ag conf	S1P1 ag
COc1cccc(CN(Cc2cccnc2)C2CC(C)(C)NC(C)(C)C2)c1	x	5.0	-17.7	x	x	x	x
Cc1cc(-c2cnc(C)nc2C2CCN(C(=O)C(C)(C)C)CC2)on1	x	x	-12.6	x	x	x	x
CCCCC(CC(O)COCC(C)C)C(=O)NN (centres undefined)	-19.4	4.4	11.4	3.5	41.7*	-1.9	4.0
COCCn1c(=O)sc2ccccc2c1=O	-18.4	2.8	3.9	-12.1	26.9*	-0.7	-1.5
CCc1cc2ccc(OC)cc2nc1SCC(=O)NNC(=O)C(C)C	x	11.4	-18.7	x	x	x	x
CCOc1ccccc1NC(=O)c1sc(NC(=O)c2ccccc2Cl)c(C(=O)OC)c1C	x	3.1	-0.8	x	x	x	x
COc1cc(Br)cc(C=Nc2cccc(C(F)(F)F)c2)c1O	-15.3	7.7	24.2	-5.8	13.5*	0.0	1.9
CC(C)CCNC(=O)C(=O)NC1CCCC1	13.8	5.6	25.0	0.7	56.6*	-2.3	-0.8
O=C(COC(=O)CCc1nc2ccccc2s1)NC(=O)NCc1ccco1	0.7	3.5	-4.3	-4.4	17.3*	-1.1	-3.2
O=c1oc2c(CN3CCN(CCO)CC3)c(O)ccc2cc1-c1ccccn1	1.4	5.6	7.6	8.2	14.4*	6.1	3.1
CSc1ncc(CN(CCN(C)C)Cc2cccs2)cn1	x	2.9	-114.3	x	x	x	x
O=C(NC(=S)NCC1CCCO1)c1ccco1 (centres undefined)	-4.6	8.2	11.9	-1.4	14.0*	-0.5	-0.2
O=C(Nc1nc(-c2cccs2)cs1)c1ccc(Cl)cc1	-11.2	3.6	7.5	x	2.3	x	x
O=C1C(c2c(O)[nH]c3ccccc23)=Nc2ccccc21	-10.1	24.4	x	-4.3	2.7	x	x
O=C(COC(=O)C1(c2ccc(Cl)cc2)CCCC1)Nc1ncc(C(F)(F)F)cc1Cl	-1.1	8.5	8.1	4.5	29.2*	-1.4	0.0
CN(C)c1ccc(N2C(=O)CC(Sc3ccccc3C(=O)O)C2=O)cc1 (centres undefined)	-0.7	7.7	34.0	0.8	11.4*	-1.3	-6.7
C=CCNC(=O)c1ccc(OC)cc1	-1.7	3.5	-11.1	-16.1	14.7*	-1.0	3.7
CCOc1ccc2[nH]c(=O)c(C3C(C#N)=C(N)OC4=C3C(=O)CCC4)cc2c1 (centres undefined)	x	10.1	-9.7	x	x	x	x
Cc1ccc(C(=O)NCCc2nnc3ccc(SCC(=O)Nc4c(C)cc(C)cc4C)nn23)cc1	-13.1	6.1	16.5	9.0	13.4*	-1.2	-3.3
COC(=O)N/N=C/c1ccc(-c2ccc(Cl)cc2Cl)o1	-4.9	7.8	-7.5	5.0	-1.6	x	x
